Measurements as given in PubChem BioAssay (NCI).
The panel holds about 83,000 compounds, 20% with a hit somewhere; the sample as a whole holds those more often.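 Cells were grown in 96-well plates and exposed to the test compound at a single concentration for 48 hours; results are reported as percent growth, with values below 10 considered active.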 Unmarked numbers belong to inactive results. Calls of active or inactive are those of the source.

Tests used:
Experiment in all cases: NCI-60 one-dose screen, 48 h (100 = growth as untreated, 0 = no growth, -100 = all killed)
Conditions in all cases: 10 µM unless noted
[1] = system: DU-145 prostate
[2] = system: K-562 leukemia
[3] = system: MALME-3M melanoma
[4] = system: MDA-MB-231 breast
[5] = system: RXF 393 renal
[6] = system: SF-268 CNS
[7] = system: SF-295 CNS
[8] = system: SF-539 CNS
[9] = system: UACC-257 melanoma
[10] = system: M14 melanoma
[11] = system: HCT-15 colon
[12] = system: HT29 colon
[13] = system: SNB-75 CNS
[14] = system: SNB-19 CNS
[15] = system: U251 CNS
[16] = system: PC-3 prostate
[17] = system: SK-MEL-5 melanoma
[18] = system: UACC-62 melanoma
[19] = system: LOX IMVI melanoma
[20] = system: SK-MEL-28 melanoma

Row | Compound | growth [1] [%] | growth [2] | growth [3] | growth [4] | growth [5] | growth [6] | growth [7] | growth [8] | growth [9] | growth [10] | growth [11] | growth [12] | growth [13] | growth [14] [%] | growth [15] | growth [16] [%] | growth [17] | growth [18] | growth [19] | growth [20]
1 | Cc1ccc(NS(=O)(=O)c2ccc3c(c2)C2OCCC2C(c2ccc(C(=O)C(C)C)cc2)N3)cc1C (stereo not given) | 60.9 | 33.6% | 17.1% | 76.5% | 65.4% | 57.8% | 31.9% | 66% | 23.9% | 50% | 32.3% | 44.9% | 61.8% | 68.2 | 49.1% | 28.8 | -32.4% (active) | 47.2% | 64.2% | 51.3%
2 | Cc1cc(NCCCCNc2ccnc3cc(Cl)ccc23)nc(Nc2ccc(C(=O)N3CCCCC3)cc2)n1 | 21.8 | -46.2% (active) | -76.3% (active) | -41.1% (active) | -74.4% (active) | -38.3% (active) | -60.3% (active) | -79.6% (active) | -67.5% (active) | -85% (active) | -31.6% (active) | -25.4% (active) | -73.4% (active) | 25.1 | -36.3% (active) | 12.2 | -96.5% (active) | -57.8% (active) | -78.3% (active) | -76.5% (active)
3 | Cc1ccc(/C=C2\C(=O)N(C)c3ccc(S(=O)(=O)Nc4ccc(C(C)(C)C)cc4)cc32)s1 | 38.9 | 66.7% | 42.5% | 21.2% | 42.1% | 26.7% | 42.6% | 19.4% | 76% | 67% | 68% | 64.9% | -18.3% (active) | 58.3 | 20.5% | 52.9 | 82.3% | 60.7% | 28.2% | 69.1%
4 | Cc1cc(NCc2cc(Nc3ccnc4cc(Cl)ccc34)ccc2F)nc(N2CCOCC2)n1 | 23.8 | 4.21% (active) | -0.307% (active) | 19.1% | -3.51% (active) | 42.4% | -71.6% (active) | -29.4% (active) | 50.8% | -22.9% (active) | 12.4% | 8.57% (active) | -22.2% (active) | 56.1 | -48% (active) | 37.5 | 28.4% | 4.01% (active) | -78.4% (active) | 5.36% (active)
5 | O=C(/C=C/c1c(Cl)nc2sccn12)c1ccc(F)c(F)c1 | 96.1 | 48.1% | 113% | 81.8% | 69.7% | 81.4% | 91.9% | 96.5% | 73.9% | 87.2% | 90.4% | 87% | 60.4% | 87.9 | 90.7% | 78.8 | 66.4% | 68.7% | 92% | 96%
6 | C#CCOc1nc(C)cc(C)c1C#N | 104 | 100% | 99% | 94.5% | 106% | 99.6% | 104% | 97.9% | 103% | 98.1% | 96% | 107% | 79.6% | 96.2 | 98.1% | 140 | 98.9% | 93.5% | 97.4% | 111%
7 | CCOC(=O)c1c(-c2ccc(Cl)cc2)c(C#N)c(=O)n(-c2ccccc2CC)c1N | 93.5 | 77.6% | 100% | 90.8% | 111% | 86.8% | 74.3% | 100% | 113% | 105% | 89.7% | 110% | 89.8% | 120 | 90% | 77.5 | 85.1% | 68.8% | 95% | 99.3%
8 | CCCCCc1nc2c(c3c1CCCC3)CCCC2 | 114 | 37.3% | 102% | 104% | 80% | 105% | 81.6% | 93.2% | 82.5% | 103% | 74.8% | 55.4% | 82.1% | 72.8 | 83.7% | 64.9 | 83.8% | 82.2% | 88.3% | 100%
